# Compound activity from PubChem BioAssay.
# The list is not random: actives were taken first. Their share in the collection is about 3.6%.
# DUSP3 inh: DUSP3 (human) phosphatase inhibition; P51452; recombinant VHR phosphatase, pNPP absorbance; inhibition, % at 13.3 µM; actives 0.52% (n = 290,000); in the data active = inhibition above about 50%
# Target sequence (P51452 whole entry, looked up): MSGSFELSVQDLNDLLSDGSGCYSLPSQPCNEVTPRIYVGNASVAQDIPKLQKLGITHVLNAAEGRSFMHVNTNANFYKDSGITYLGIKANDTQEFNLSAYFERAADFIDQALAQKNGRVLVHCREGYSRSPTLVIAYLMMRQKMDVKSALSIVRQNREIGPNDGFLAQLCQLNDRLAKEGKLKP
# GDH-TPI inh: counter-screen for M. tuberculosis FBA inhibitors: GDH-TPI coupled enzymes | GDH-TPI coupled enzyme counterscreen, NADH absorbance | inhibition, % at 4.8 µM | actives 1.2% (n = 360,000) | AID 588335; in the data active = inhibition above about 30%;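 also: 0% = DMSO wells and 100% = wells lacking the enzyme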
# Mtb bLac sens: beta-lactam sensitization of Mtb H37Rv; actives 0.27% (n = 330,000); M. tuberculosis H37Rv growth with meropenem, percent inhibition; inhibition, % at 25 µM; call rule not given here;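 also: growth measured after seven days incubation then overnight dye step; 0% = bacteria only wells and 100% = bacteria with antibiotic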
# Mtb FBA inh: inhibits M. tuberculosis FBA enzyme. AID 588726. purified M. tuberculosis FBA, fluorescence read-out. inhibition, % at 1 µM. actives 2.3% (n = 360,000). P9WQA3; in the data active = inhibition above about 27%;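 also: 0% = vehicle and 100% = reference inhibitor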
# Target sequence (P9WQA3 whole entry, looked up): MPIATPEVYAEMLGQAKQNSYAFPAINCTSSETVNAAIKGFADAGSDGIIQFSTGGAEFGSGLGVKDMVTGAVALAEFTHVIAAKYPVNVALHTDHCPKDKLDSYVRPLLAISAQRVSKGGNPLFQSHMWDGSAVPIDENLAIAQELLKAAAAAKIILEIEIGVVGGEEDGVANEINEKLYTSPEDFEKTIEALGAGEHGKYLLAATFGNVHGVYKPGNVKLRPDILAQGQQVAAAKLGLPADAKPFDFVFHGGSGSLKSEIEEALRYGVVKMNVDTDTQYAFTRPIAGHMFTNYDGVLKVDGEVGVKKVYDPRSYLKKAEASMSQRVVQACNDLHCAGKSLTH
# Mtb hypoxia rep: reduces hypoxia-regulated biosensor signal in M. tuberculosis. M. tuberculosis hypoxia-regulated fluorescent reporter, fluorescence. fluorescence inhibition, % (no concentration beside the values). actives 0.1% (n = 300,000); in the data active = fluorescence inhibition mostly above about 23%, no sharp cut-off; inactive = mostly below about 17%
# Starred values were filed as active, the others as inactive; ? = inconclusive; . = not tested or not shown; + = active, no number.
SMILES,DUSP3 inh,GDH-TPI inh,Mtb bLac sens,Mtb FBA inh,Mtb hypoxia rep
COc1ccc2c(c1)-c1ccccc1S(=O)(=O)N2C(C)=O,35.6,13.4,-2.6,30.7*,10.6
C/C(C=NNC(=O)c1ccccc1F)=C\c1ccccc1,.,.,.,.,3.3
COc1ccc2nc(-c3cccc(N)c3)[nH]c2c1,4.4,17.1,4.3,176.8*,.
CCOc1cc(C=NNC(=O)c2cccnc2)ccc1O,.,.,.,.,3.7
COc1ccc(CN2C(CC(=O)O)c3cc(F)ccc3S2(=O)=O)cc1 (stereo unspecified),.,.,.,.,14.0
CCOC1OC(C(N)=O)=CC(c2coc3ccccc3c2=O)C1CCCO (stereo unspecified),.,.,.,.,9.6
Cc1ccc(C=Nn2c(C)nc3ccccc3c2=O)s1,.,.,.,.,14.7
CC(C)(C)C(=O)OCOC(=O)C1N2C(=O)C(N=CN3CCCCCC3)C2SC1(C)C (stereo unspecified),.,.,.,.,-0.5
COCCNc1nc(NCCCN2CCCC2=O)c2sc(-c3ccccc3)cc2n1,.,31.4*,.,16.1,.
CN1C(=O)C(=Cc2ccc(N3CCCCCC3)cc2)C(=O)N(C)C1=O,17.9,54.5*,85.5,4.0,6.5
Cc1c(C(Cc2ccccc2)=NO)c2ccccc2n1C,.,.,.,.,21.2
COc1ccc2c(c1)OC(c1ccc3c(c1)OCO3)C(O)C2=O (stereo unspecified),.,.,.,.,21.0
O=C(NN=Cc1cn(Cc2ccccc2)c2ccccc12)c1cc(O)cc(O)c1,.,.,.,.,-0.8
BrC(/C=C\c1ccccc1)=N/Nc1nc(N2CCOCC2)nc(N2CCOCC2)n1,21.5,45.0*,45.2,-3.5,.
Cc1ccc(C2C(C#N)=C3N=C(N)c4ccccc4N3C3=C2C(=O)CCC3)cc1 (stereo unspecified),12.5,30.9*,80.9,-2.6,-6.6
Cc1c(C)c2ccc(O)c(CN3CCN(C)CC3)c2oc1=O,35.9,14.0,0.9,+,-6.1
Cc1ccc(C)c(-n2c(C)cc(/C=N/NC(=O)c3c(C)nc4cc(C)ccn34)c2C)c1,9.4,38.8*,-9.8,2.0,.
Cc1ccc(C(=O)NCCC(=O)NCc2ccco2)cc1,53.5*,-5.6,-5.6,-0.3,-2.4
Cn1c(SCC(=O)Nc2ccccc2F)nnc1-c1cccs1,54.4*,0.0,-2.0,1.2,-5.8
NC(=O)C1=CC(c2coc3ccccc3c2=O)CC(OCc2ccc(CO)cc2)O1 (stereo unspecified),.,.,.,.,-2.6
COc1ccccc1CNC(=O)CCN1C(=O)c2ccccc2C1=O,27.2,1.7,0.0,117.2*,15.8
Cn1c(C=NNC(=O)c2ccccc2)nc2ccccc21,.,.,.,.,-7.3
CCCCCc1nc2c(=O)n(C)c3ccccc3c2o1,1.5,3.4,1.0,-5.1,-8.8
O=C(C1=CC(c2csc3ccccc23)CC(OCCCCO)O1)N1CCN(Cc2ccccc2)CC1 (stereo unspecified),.,.,.,.,8.5
CC[n+]1c(/C=C/N(C)c2ccccc2)sc2ccc(Cl)cc21,20.5,4.9,5.1,-0.6,3.3
SMILES,DUSP3 inh,GDH-TPI inh,Mtb bLac sens,Mtb FBA inh,Mtb hypoxia rep
O=C(NN=Cc1ccccc1C(=O)O)c1ccc(NS(=O)(=O)c2cccs2)cc1,.,36.8*,4.8,-1.4,8.6
Cn1c2ccccc2c2cc(C=NNC(=O)c3ccc(O)cc3O)ccc21,.,.,.,.,14.6
COc1ccc(CCNC(=O)CC(C)S(=O)(=O)c2ccc3c(c2)NC(=O)CO3)cc1OC (stereo unspecified),59.1*,0.4,-6.9,0.6,-0.1
CCOC(=O)c1oc2nc(C(C)C)c3c(c2c1N)CCC3,-4.6,17.7,6.8,123.7*,7.6
Cc1c(CC(=O)NCC(=O)O)c(=O)oc2cc3c(cc12)CCC(C)(C)O3,7.2,30.1,-7.0,+,-15.3
CCOC(=O)c1c(C)oc2ccc(O)c(CN3CCCCC3)c12,5.6,-8.2,7.3,-1.6,8.7
COc1ccc(/C=C2\SC(=O)N(CC(=O)NCCCn3ccnc3)C2=O)cc1,24.4,43.2*,3.4,-2.2,2.6
O=C(/C=C/c1ccco1)NC(=S)NNC(=O)c1ccco1,-9.4,43.4*,6.6,1.0,2.9
CC(C)CC(NC(=O)Nc1ccccc1F)C(=O)O (stereo unspecified),.,.,.,.,10.8
CCCCc1cc(=O)oc2c3c(cc(OCC(=O)NCCCO)c12)OC(C)(C)CC3,8.8,10.3,-4.0,+,3.4
Cc1c(C=NO)c2ccccn2c1C=O,.,.,.,.,-2.0
S=c1[nH]nc(-c2cc(-c3ccccc3)n[nH]2)n1N=Cc1ccc(Cl)cc1,.,.,.,.,1.5
CCOC(=O)C(C#N)=NNc1cc(Cl)ccc1OC,.,.,.,.,5.0
O=C(NN=Cc1cccnc1)c1ccccc1O,.,.,.,.,9.2
CCN1CC2C3C(=O)N(Cc4ccccc4)C(=O)C3[C@](CC)(C1=O)N2C(=O)c1ccc(C(F)(F)F)cc1 (stereo partly specified),.,.,.,.,4.6
COc1cc2c(cc1OC)-c1cc(Nc3cccc(F)c3)nc(=O)n1CC2,70.6,33.8*,.,-2.0,2.7
N#Cc1c(C(F)(F)F)cc(-c2ccc(F)cc2)[nH]c1=O,0.5,7.3,-0.8,141.9*,9.1
COc1ccc(CN(C)CC2CCCN(CCc3ccc(F)cc3)C2)c(OC)c1OC (stereo unspecified),59.7*,5.4,2.9,-1.3,2.3
Cc1ccc(S(=O)(=O)NN2C(=O)/C(=C/c3cccs3)SC2=S)cc1,8.4,31.2*,1.0,-3.7,4.7
CCOc1ccc(NC(=O)CN2CCN(CC(=O)Nc3cccc(F)c3)CC2)cc1,-0.5,-6.8,-8.6,152.5*,.
COC(=O)C1=CN(Cc2ccccc2)C=C(C(=O)OC)C1c1ccc(O)c(OC)c1,15.4,4.4,-3.3,2.9,4.2
Cc1ccc(C(=O)N/N=C\c2ccc(Br)o2)o1,20.2,57.7*,-6.4,-3.0,.
O=C(N/N=C/c1ccc(O)c(Br)c1)c1cc2c(ccc3ccccc32)o1,1.8,26.8,1.1,-0.3,.
COc1ccc(-c2nn(-c3ccccc3)cc2C(=O)N(C)C)cc1,52.6*,-2.9,-5.6,0.1,4.9
O=C(NCc1ccco1)c1ccccc1,-10.0,2.5,5.9,1.9,16.3
SMILES,DUSP3 inh,GDH-TPI inh,Mtb bLac sens,Mtb FBA inh,Mtb hypoxia rep
CCCc1cc(NCC2CCCO2)n2c(nc3ccccc32)c1C#N (stereo unspecified),6.5,15.5,-12.2,191.7*,18.0
C=CCn1c(NC(=O)c2ccc(C)cc2)nc2ccccc21,53.9*,21.4,85.2,12.6,-3.5
CCOC(=O)c1c(-n2c(C)cc(/C=C3/C(=O)NC(=O)N(CC)C3=O)c2C)sc2c1CCCC2,.,9.0,5.1,7.2,.
Cc1cccc(C(=O)NC2c3ccccc3CC2O)n1 (stereo unspecified),.,.,.,.,9.5
CC1Cn2c(nc3sc4c(c3c2=O)CC(C)(C)OC4)N1CCO (stereo unspecified),53.0*,2.0,5.0,-0.4,7.8
C=CCNC(=S)N=c1scc(C)n1C,.,.,.,.,11.6
O=C(C1=CC(C2CCCCC2)CC(OCCCCO)O1)N1CCN(Cc2ccccc2)CC1 (stereo unspecified),.,.,.,.,3.5
CN(C)c1ccc(C2N3CC4(C)CN2CC(C)(C3)C4O)cc1 (stereo unspecified),-1.8,42.3*,-1.3,3.7,-5.1
C=C(C)CNC(=S)NNC(=O)c1ccc(Br)cc1,50.8*,6.0,0.6,-1.3,9.6
O=C(N/N=C/c1ccc(Br)s1)c1ccccc1[N+](=O)[O-],35.7,37.7*,-1.6,-3.1,.
CCOC(=O)Nc1ccc2c(CN3C(=O)NC4(CCCC4)C3=O)cc(=O)oc2c1,22.0,22.8,.,+,-0.2
